From PubChem
A selection: hits, their analogues and other compounds. The true share with any hit is near 19%.
TDP1 cell noCPT: qHTS for Inhibitors of human tyrosyl-DNA phosphodiesterase 1 (TDP1): qHTS in cells in absence of CPT; Potency, µM (doses to about 46.2 µM), for inactives: at the top dose activity change, negative = growth inhibition, most hits filed as inhibitors; hit rate 15% among 420,000; DT40 Tdp1-/- hTDP1 cells, no CPT, ATP luminescence, 48 h; note: nearly all actives have a fitted effect of over 55% in size
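Stably hTDP1-transfected Tdp1-null chicken DT40 cells were treated with library compounds minus camptothecin and grown for at least 48 hr at 37 °C, after which cellular ATP was quantified by luminescence.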
KB-V1 MDR tox: KB-V1 MDR subline cytotoxicity; AID 1347076; hit rate 3.4% among 400,000; KB-V1 MDR cells viability, CellTiter-Glo, 72 h; Potency, µM (doses to about 46.1 µM), most hits filed as cytotoxic; note: nearly all actives have a fitted effect of over 60% in size
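Cytotoxicity toward P-gp-expressing KB-V1 cells was determined as loss of CellTiter-Glo luminescence after 72 h at 37 degrees C. Compounds were tested in quantitative HTS format across a concentration range, with curves fitted to normalized data.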
KB-3-1 tox: kills parental KB-3-1 adenocarcinoma cells | KB-3-1 viability, CellTiter-Glo ATP luminescence, 72 h | Potency, µM (top dose mostly 46.1 µM), most hits filed as cytotoxic | hit rate 1.4% among 400,000 | AID 1347075; note: nearly all actives have a fitted effect of over 60% in size
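KB-3-1 cells, DMEM (no phenol red) + 10% FBS; compound by pin transfer, 72 h, 37 °C. Readout: CellTiter-Glo luminescence after 10 min. Data normalized, curve-fitted.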
DT40 TDP1 CPT: DT40-hTDP1 cell growth loss with CPT; chicken DT40 Tdp1-/-;hTDP1 cells + 20 nM CPT, ATP luminescence, 48 h; hit rate 12% among 420,000; Potency, µM (top dose mostly 46.2 µM), without a hit: at the top dose activity change, negative = growth inhibition, actives largely listed as inhibitors; AID 686979; note: nearly all actives have a fitted effect of over 55% in size
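Cell growth measured by CellTiter-Glo luminescence after a minimum 48 h, 37 C compound exposure with 20 nM CPT in Tdp1-knockout DT40 cells stably expressing hTDP1, seeded 400/well; qHTS titration format.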
HT1080NT lethal: kills 2HG-producing HT-1080-NT fibrosarcoma cells; HT-1080-NT fibrosarcoma viability, CellTiter-Glo ATP luminescence, 48 h; Potency, µM (top dose mostly 46.1 µM), for the others: at the highest dose activity, negative = less viability, usual class: cytotoxic; hit rate 1.6% among 360,000; AID 686970;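 note: NT is the 2HG producing partner of a matched IDH1 knockdown line; 0% = DMSO-treated cells and -100% = media-only wells without cells; nearly all actives have a fitted effect of over 55% in size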
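750 cells/well, RPMI + 5% FBS; 2 h settle, compound pin-transfer, 48 h at 37 degrees C. CellTiter-Glo 10 min RT, luminescence. Normalized to DMSO and media-only wells.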
HT1080 IDH1KD tx: HT-1080 IDH1 knockdown cell toxicity (counter line) | hit rate 2% among 360,000 | AID 686971 | HT-1080 IDH1 knockdown viability, ATP luminescence, 48 h | Potency, µM (highest dose often 46.1 µM), without a hit: at the highest dose activity, negative = toxicity, most hits filed as cytotoxic;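 note: 0% = DMSO wells and -100% = cell-free medium wells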
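HT-1080-IDH1KD cells (IDH1 knocked down), 750/well in RPMI with 5% FBS, treated with compound 48 h at 37 degrees C. Viability by CellTiter-Glo luminescence, normalised to DMSO and no-cell wells; concentration-response curves classed.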
* = called active by the depositor; i = inactive; u = inconclusive; x = not tested or not shown. Calls come from the whole dose curve; as a rule, active = well fitted curve in the direction sought with a large enough effect; inconclusive = small, poorly fitted or top-dose-only effect, or another doubt; inactive = no such curve, though single readings can be large; an effect the other way counts as inactive or inconclusive. Unless noted, % is set by controls: 0 for no effect and ±100 for the full control effect; potency is the fitted concentration of half-maximal effect.

SMILES	TDP1 cell noCPT	KB-V1 MDR tox	KB-3-1 tox	DT40 TDP1 CPT	HT1080NT lethal	HT1080 IDH1KD tx
O=C(Nc1ccccc1N1CCN(C(=O)c2ccc(Cl)cc2)CC1)c1ccc([N+](=O)[O-])o1	u	u	21µM*	21µM*	u	u
COc1cccc(C(=O)NC23CC4CC(CC(C4)C2)C3)c1	-21%	i	i	-19%	-7%	-8%
COc1ccccc1N1CCN(CC(=O)Nc2cc(C)nn2-c2nc(C)cc(C)n2)CC1	3.3µM*	i	4.6µM*	4.1µM*	u	u
CCOC(=O)c1nc(C)nc(Sc2n[nH]c(-c3ccc(C(C)(C)C)cc3)n2)c1C	18µM*	i	i	u	-6%	-4%
COc1ccc(C(=O)/C(C#N)=N/Nc2ccc([N+](=O)[O-])cc2)cc1	0.52µM*	8.2µM*	2.3µM*	0.58µM*	u	5.8µM*
CC(=O)Nc1ccc(NS(=O)(=O)c2ccc(-c3cnc(C4CC4)o3)cc2)cc1	6%	i	i	-26%	-9%	-6%
O=C(O)Cc1csc(-c2ccccc2)n1	-8%	i	i	-8%	8%	0%
O=C(NC1CCCC1)C(c1ccccn1)N(Cc1ccccc1F)C(=O)c1csnn1 (stereo unspecified)	2%	i	i	-11%	2%	14%
COc1cccc(CNC(=O)[C@@H]2CCCN2C(=O)[C@H]2CCCCN2C(=O)c2cccc(Cl)c2)c1	u	i	i	6%	6%	-18%
COc1cc(C(=O)NCCNc2nc3cc(C)ccc3cc2C#N)cc(OC)c1OC	16µM*	i	i	u	-2%	0%
CCOc1cccc(/C=C/c2cc(C(=O)O)c3ccccc3n2)c1OC	-7%	i	i	-11%	-5%	-7%
COc1ccc(Cc2nc3ccc(C(=O)NCCc4ccccc4)cc3o2)cc1	u	i	i	26µM*	x	x
CCn1c(=S)sc2c(=O)n(-c3ccccc3)c(SCC(=O)NCc3ccco3)nc21	u	i	i	18µM*	1%	-24%
Cc1cccc(CC(=O)Nc2c(C(=O)Nc3cccc(F)c3)oc3ccccc23)c1	u	i	i	u	x	x
CCc1ccc(C(=O)c2cn(CC(=O)Nc3cc(OC)ccc3OC)c3ccc(C)cc3c2=O)cc1	-17%	i	u	-29%	x	x
CN1CCN(C2(CNC(=O)c3ccc(C(C)(C)C)cc3)CCCCC2)CC1	16µM*	x	x	u	x	x
CCN1CNC(=S)N(c2cc(C)ccc2C)C1	4%	i	i	-27%	0%	u
Cc1ccc(Nc2nc3ccccc3c(=O)s2)cc1C	12µM*	i	i	16µM*	-4%	-1%
N/N=C(\Cc1cscn1)c1ccc(O)cc1O	u	u	i	-8%	-4%	-15%
COc1ccc(NC(=O)c2ccc(-n3cnnn3)cc2)c([N+](=O)[O-])c1	19%	i	i	u	-1%	-4%
CCC(=O)c1ccc(OCC(=O)Nc2cc(S(=O)(=O)N3CCCCC3)ccc2N2CCN(CC)CC2)cc1	18µM*	i	i	u	-27%	u
Cc1ccc(C(=O)N2CCc3ccccc32)o1	3.3µM*	u	u	-17%	-14%	-23%
